Screening results (PubChem BioAssay)
Sampled rows, rich in hits. Any-hit rate of the full collection: about 5.7%.
D3 ag: qHTS of D3 Dopamine Receptor Agonist: qHTS. D3R DiscoveRx beta-arrestin cells, luminescence, 90 min. max activation, %. actives 0.58% (n = 410,000). AID 652048, 2013; in the data active = max activation above about 30%; note: 0% is about no effect
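Agonist mode: compounds and dopamine controls were applied to plated cells for 90 min at 37 degrees C after an overnight attachment at 1500 cells/well. Luminescent read-out followed 30 - 60 minutes at room temperature with DiscoveRx detection reagent.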
GLP1R cytotox: qHTS of GLP-1 Receptor Inverse Agonists: Cytotox Screen. AID 624418, 2012. Potency, µM (doses to about 38.3 µM), for the others: at the highest dose activity change, negative = inhibition, usual class: inhibitors. actives 0.13% (n = 410,000). HEK293 cAMP-luciferase reporter cells, luminescence, 24 h;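 note: loss of luciferase light is scored as toxicity; potency is the fitted concentration of half-maximal effect; % is set by controls: 0 for no effect and ±100 for the full control effect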
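Cells in DMEM/10% Nu serum/1% pen-strep, 1536-well format. Pre-incubated 12 h, dosed with 23 nL compound, incubated a further 24 h. Luciferase detection, 12 min at room temp, luminescence.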
GLP1R ag: qHTS of GLP-1 Receptor Agonists | actives 0.007% (n = 380,000) | AID 624172, 2012 | Potency, µM (titrated, usually from 45.6 µM), inactives show top-dose activation, actives largely listed as activators | HEK293 GLP-1R CRE-luciferase, luminescence, 4-6 h; cells express a hypersensitive GLP-1R form; note: potency is the fitted concentration of half-maximal effect; % of control where 0% means no effect
Target sequence (P43220 whole entry, looked up): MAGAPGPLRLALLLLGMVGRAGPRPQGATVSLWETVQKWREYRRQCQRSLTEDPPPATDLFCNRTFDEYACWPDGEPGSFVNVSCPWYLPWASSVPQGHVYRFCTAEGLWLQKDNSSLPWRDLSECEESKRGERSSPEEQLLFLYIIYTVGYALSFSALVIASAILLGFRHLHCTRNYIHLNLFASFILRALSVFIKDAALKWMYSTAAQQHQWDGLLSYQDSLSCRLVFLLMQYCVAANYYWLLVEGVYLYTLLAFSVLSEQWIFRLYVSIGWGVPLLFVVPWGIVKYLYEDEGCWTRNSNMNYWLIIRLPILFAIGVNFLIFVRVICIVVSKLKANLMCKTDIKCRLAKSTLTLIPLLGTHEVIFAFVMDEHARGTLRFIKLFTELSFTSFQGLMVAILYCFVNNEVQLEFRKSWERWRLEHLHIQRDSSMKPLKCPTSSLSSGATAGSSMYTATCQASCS
GLP-1R inv ag: qHTS of GLP-1 Receptor Inverse Agonists (Inhibition Mode). Potency, µM (titrated, usually from 38.3 µM), for inactives: at the top dose activity change, negative = inhibition, hits mostly inhibitors. Glucagon-like peptide 1 receptor (Homo sapiens), P43220. actives 1.6% (n = 410,000). HEK293 GLP-1R CRE-luciferase, luminescence, 24 h; GLP-1R form is constitutively active; note: potency is the fitted concentration of half-maximal effect; % is set by controls: 0 for no effect and ±100 for the full control effect; nearly all actives have a fitted effect of over 55% in size
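Luminescence readout: a drop in cAMP-driven luciferase signal flags inverse agonism at a constitutively active GLP-1R stably expressed in HEK293. Compound exposure lasted 24 hr at 37 deg C, 5% CO2.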
D3 antag: qHTS of D3 Dopamine Receptor Antagonist: qHTS. D3R cells, DiscoveRx beta-arrestin luminescence, antagonist mode; stronger effect = lower value. max response, negative = inhibition, %. actives 2.5% (n = 360,000). AID 652054, 2013; in the data active = max response below about -50%; inconclusive = no clear call, values can overlap the other calls; note: % is set by controls: 0 for no effect and ±100 for the full control effect
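Cells expressing the human receptor were seeded at 1500 cells/well, incubated overnight at 37 degrees C in 5% CO2, then exposed to library compounds with dopamine controls for 90 minutes at 37 degrees C before luminescent detection.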
ClpP mod: qHTS Assay for Activators of ClpP; ATP-dependent Clp protease proteolytic subunit (Bacillus subtilis (strain 168)), P80244; purified B. subtilis ClpP, FRET peptide cleavage, 20 min; Potency, µM (top dose mostly 57.5 µM), without a hit: at the top dose activity change, negative = active; actives 1.9% (n = 340,000); AID 651965, 2013; active = well fitted falling curve with a large enough effect; inconclusive = small, poorly fitted or top-dose-only effect; inactive = no such curve, though single readings can be large or run the other way; note: potency is the fitted concentration of half-maximal effect; the source files actives as falling curves though it sought activators and does not explain the sign; nearly all actives have a fitted effect of over 65% in size
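FRET quenching reversal measured ClpP activation: 10 microg/mL B. subtilis ClpP at pH 8 with the FRET-FV decapeptide, read at 430 nm after 320 nm excitation. The 20-min minus 0-min signal was scaled between DMSO/no-enzyme wells and ADEP (5.8 microM final).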
Active calls of the source: *; [ ] = remark or other dose. Unless noted, calls come from the whole dose curve; as a rule, active = well fitted curve in the direction sought with a large enough effect; inconclusive = small, poorly fitted or top-dose-only effect, or another doubt; inactive = no such curve, though single readings can be large; an effect the other way counts as inactive or inconclusive.

Screening O=C(NC1CCCCCC1)c1ccc2nc3cc(Cl)ccc3c(=O)n2c1 returned D3 ag 7, GLP1R cytotox -1%[7.66 µM], GLP1R ag 0%, GLP-1R inv ag 1%[7.66 µM], D3 antag 6 and ClpP mod 25µM*.
For CCOC(=O)c1cnc(-c2ccccc2)nc1N1CCOCC1 the results were D3 ag -2, GLP1R cytotox -13%, GLP1R ag 18%, GLP-1R inv ag -12% and D3 antag 1.
For Cc1cc(C)nc(NS(=O)(=O)c2ccc(NC(=S)NC(=O)c3cccnc3)cc2)n1 the results were D3 ag -13, GLP1R cytotox -4%[7.66 µM], GLP1R ag 0%, GLP-1R inv ag 4%[7.66 µM] and D3 antag inconclusive.
COc1cc2nc(CN3CCN(S(=O)(=O)c4ccccc4[N+](=O)[O-])CC3)[nH]c(=O)c2cc1OC was read as D3 ag -10, GLP1R cytotox -39%, GLP1R ag -1%, GLP-1R inv ag -2%, D3 antag 0 and ClpP mod -1%.
CCOc1ccc(NC(=O)c2cc(S(=O)(=O)N3CCCCCC3)cn2C)cc1 was read as D3 ag 5, GLP1R cytotox -4%, GLP1R ag 1%, GLP-1R inv ag 9% and ClpP mod 0%.
`O=C(NCc1cccnc1)C(=O)NCC(c1ccco1)N1CCN(c2ccccc2F)CC1` (stereo not drawn) gave D3 ag 51*, GLP1R cytotox -3%[1.53 µM], GLP1R ag -2%, GLP-1R inv ag -10%, D3 antag 22 and ClpP mod 18µM*.
Screening COc1ccc(NC(=O)Nc2ccc(O)c3ccccc23)cc1 returned D3 ag 33*, GLP1R cytotox -13%, GLP1R ag -6%, GLP-1R inv ag 9%, D3 antag -27 and ClpP mod -28%.
`O=C(NC(c1ccccc1)c1ccsc1)C1CCN(Cc2ccc(Cl)c(Cl)c2)CC1` (stereo not drawn) gave D3 ag -18, GLP1R cytotox 4%, GLP1R ag -1%, GLP-1R inv ag 19%, D3 antag -61* and ClpP mod -4%.
Screening O=C(CSc1nc2[nH]ncc2c(=O)[nH]1)NCc1ccccc1 returned D3 ag -5, GLP1R cytotox 4%, GLP1R ag 1%, GLP-1R inv ag 4%, D3 antag -59* and ClpP mod 2%.
Screening CCC(C)[C@H](N)c1nnc(SCc2ccc(Cl)c(Cl)c2)o1 (stereo partly drawn) returned D3 ag -20, GLP1R cytotox -8%, GLP1R ag -8%, GLP-1R inv ag inconclusive and ClpP mod 0%.
Screening O=C(NC1CCCCC1)c1c[nH]c2ccc(S(=O)(=O)Nc3ccccc3F)cc2c1=O returned D3 ag -3, GLP1R cytotox -27%, GLP-1R inv ag inconclusive and ClpP mod -15%.
Cc1ccc(CN2CCN(/N=C\c3cccc([N+](=O)[O-])c3)CC2)cc1 was read as D3 ag -23, GLP1R cytotox 11%, GLP1R ag 10%, GLP-1R inv ag inconclusive and D3 antag -56*.
For Cn1cc(-c2cc3n(n2)CCC(=O)N3CCCC(=O)NCc2ccccc2Cl)c2ccccc21 the results were D3 ag -14, GLP1R cytotox -13%, GLP-1R inv ag 1% and ClpP mod -22%.
Screening C=CCn1c(O)c(N=NC(=S)Nc2ccc(OC)cc2)c2ccccc21 returned D3 ag -38, GLP1R cytotox inconclusive, GLP1R ag -4%, GLP-1R inv ag inconclusive, D3 antag -17 and ClpP mod 22µM*.
COc1ccc(C=CC(=O)c2ccc(OCc3ccccc3)c(OC)c2)cc1OC was read as D3 ag 0, GLP1R cytotox 22%, GLP1R ag 11%, GLP-1R inv ag inconclusive, D3 antag 37 and ClpP mod -14%.
`CC1(C(=O)Nc2ccc(Cl)c(Cl)c2)CCN1CCc1ccccc1` (stereo not drawn) gave D3 ag 1, GLP1R cytotox -6%, GLP1R ag 10%, GLP-1R inv ag inconclusive, D3 antag 22 and ClpP mod -2%.
